# Reference: PubChem BioAssay (Tox21)
# Values joined by “and” are separate entries in the source; they are usually repeats but may differ in a detail not shown here. Equal values may be shown once. Results filed as inconclusive are left out. Where a call stands in place of a potency, no number is given. Some compounds were tested as several samples or in several runs, with calls that do not always agree. Active and inactive are the calls of the source. Calls follow the shape of the dose curve; as a rule, active = well fitted activation curve with a large enough effect in the repeat runs; inconclusive = weak or mixed curves; inactive = flat fitted curve, though single readings scatter.
# Experiment: A CellTox Green Cytotoxicity Assay to monitor cytotoxicity in HepG2 cells - 24 hour (AID 1224878); also: nearly all actives have a fitted effect of over 45% in size
# Settings: CellTox Green fluorescence; series mostly up to 76.8 µM
# Excerpt: National Center for Advancing Translational Sciences [NCATS]
# NIH Chemical Genomics Center [NCGC]
# U.S. Environmental Protection Agency [EPA]
# National Institutes of Environmental Health Sciences [NIEHS]
# National Toxicology Program [NTP]
# Cell-based models are critical for drug discovery. Determining the natural cytotoxic effects resulting from test compounds is an essential research activity. A CellTox Green Cytotoxicity Assay to monitor cytotoxicity in real time of continues cell culture during 40 hours of the compound treatment was used to screen Tox21 10K library compounds in HepG2 cells. CellTox Green Cytotoxicity Assay is a nonlytic, homogeneous, biofluorescent method to measure cytotoxicity in cell culture after experimental manipulation. The assay system uses a proprietary asymmetric cyanine dye that is excluded from viable cells but preferentially stains the dead cell's DNA. […] Viable cells produce no appreciable increases in fluorescence. Therefore, the fluorescence signal produced by the binding interaction with dead cell DNA is proportional to cytotoxicity.
# The mixture of HepG2 cell suspension and reagents were dispensed at 600cells/6 ul/well in 1536-well tissue culture treated black solid bottom plates using a Multidrop dispenser. After the assay plates were incubated at a 37 C/5% CO2 incubator for 5 hours, 23 nL of compounds dissolved in DMSO, positive and negative controls was transferred to the assay plate by a pintool work station. The plates were incubated at 37 C for 40 hours. The fluorescence intensity were measured at 0h, 8h, 16h, 24h, 32h and 40h time points using ViewLux plate reader during compound treatment.
# Potency is read from the fitted curve at half-maximal effect.
Compound,Potency,cytotoxicity
CCn1cc[n+](C)c1 (tested in a mixture with another compound),inactive,–
CSSC,inactive,–
CCCCCCCCCCCCCCn1cc[n+](C)c1,24.6 µM (active) and 38.5 µM (active) and inactive,–
C=C(C)C(=O)[O][Sn]([CH2]CCC)([CH2]CCC)[CH2]CCC,0.616 µM (active),–
CC(=O)O.CC(=O)O.CC(=O)O.CC(=O)O.CC(=O)O.CC(=O)O.CC(=O)O.O.O.[Cr].[Cr].[Cr],inactive,–
[Cl][Hg][c]1ccccc1,3.47 µM (active),–
Clc1c(Cl)c(Cl)c(Cl)c(Cl)c1Cl,–,0.224% [at 6.97 µM] (inactive)
CC[C@H](C)[C@H]1O[C@]2(C=C[C@@H]1C)C[C@@H]1C[C@@H](C/C=C(\C)[C@@H](O[C@H]3C[C@H](OC)[C@@H](O[C@H]4C[C@H](OC)[C@@H](NC)[C@H](C)O4)[C@H](C)O3)[C@@H](C)/C=C/C=C3\CO[C@@H]4[C@H](O)C(C)=C[C@@H](C(=O)O1)[C@]34O)O2,11 µM (active),–
[O-][Cl+3]([O-])([O-])O,inactive,–
O=[N+]([O-])c1ccc(Cl)c(Cl)c1Cl,inactive,–
Oc1ccc([C@H]2CNCc3c2ccc(O)c3O)cc1O,26.8 µM (active),–
c1ccc2c(c1)cc1ccc3cccc4ccc2c1c34,inactive,–
O=C(Cl)c1ccccc1F,inactive,–
Cc1ccccc1OP(=O)(Oc1ccccc1C)Oc1ccccc1C,inactive,–
CCC[CH2][Sn]([CH2]CCC)([CH2]CCC)[O][Sn]([CH2]CCC)([CH2]CCC)[CH2]CCC,0.537 µM (active),–
Cc1ccc2cc3c(ccc4ccccc43)c3c2c1CC3,inactive,–
CCCCON=O,inactive,–
CO/N=C(/C1=NOCCO1)c1ccccc1Oc1ncnc(Oc2ccccc2Cl)c1F,inactive,–
O=c1c2ccccc2c(=O)c2c1cc(Cl)c1[nH]c3c([nH]c12)c(Cl)cc1c(=O)c2ccccc2c(=O)c13,inactive,–
OCC(Br)CBr (stereo not given),inactive,–

Compound,Potency,cytotoxicity
Oc1ccc(Cl)c(Cl)c1,inactive,–
Oc1cc(Cl)cc(Cl)c1,inactive,–
CCC(C)Br (stereo not given),inactive,–
C[C@@H]1CC2=CC(=O)CC[C@@H]2[C@H]2CC[C@@]3(C)[C@@H](CC[C@]3(C)O)[C@@H]21,inactive,–
COc1ccc2c3c1O[C@H]1[C@H](O)CC[C@H]4[C@@H](C2)N(C)CC[C@@]341,inactive,–
COc1ccc2[nH]cc(CCN(C(C)C)C(C)C)c2c1,inactive,–
CN(C)CCc1c[nH]c2ccccc12,inactive,–
CC[C@]1(O)CC[C@H]2[C@@H]3CCC4=CCCC[C@@H]4[C@H]3CC[C@@]21C,inactive,–
Nc1nc(N)c(N)c(N)n1,55.2 µM (active),–
N#Cc1sc2c(=O)c3ccccc3c(=O)c=2sc1C#N,12.3 µM (active),–
Cc1ccc([N+](=O)[O-])[c]2c1[O][Hg]2,2.68 µM (active),–
CN1[C@@H]2CC[C@H]1CC(O)C2 (stereo not given in full),inactive,–
CN(C)c1ccc(N)cc1,inactive,–
CC#C[C@]1(O)CC[C@H]2[C@@H]3C[C@H](C)C4=CC(=O)CC[C@]4(C)[C@H]3CC[C@@]21C,inactive,–
NC(=O)C(Cl)Cl,inactive,–
COC(=O)c1cc(Oc2ccc(Cl)cc2Cl)ccc1[N+](=O)[O-],inactive,–
O=S1OCC2C(CO1)C1(Cl)C(Cl)=C(Cl)C2(Cl)C1(Cl)Cl (stereo not given),48.9 µM (active),–
Cc1ccn2nc(S(=O)(=O)Nc3c(F)cccc3F)nc2n1,inactive,–
CN1C(=O)[C@@H](NC(=O)c2cc3ccccc3[nH]2)N=C(c2ccccc2)c2ccccc21,inactive,–
CCN(CC)C(=O)N[C@@H]1C=C2c3cccc4[nH]cc(c34)C[C@@H]2N(C)C1,inactive,–
